Screens (PubChem)
Sm TGR inh: S. mansoni TGR enzyme inhibition | Q962Y6 | purified TGR, DTNB reduction, TNB absorbance 405 nm | Potency, µM (titrated, usually from 114 µM), actives largely listed as inhibitors | 360,000 tested, 3% active | AID 485364; note: nearly all actives have a fitted effect of over 60% in size
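TGR 20 nM + NADPH 100 uM (dispensed conc.), cpd preinc 15 min RT; start with NADPH (500 uM addition) then DTNB (15 mM addition). Kinetic TNB absorbance, 405 nm filter. Four-parameter Hill fit across titration.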
Pf growth 96h: inhibits malaria parasite growth, 96 h; P. falciparum luciferase reporter growth, 96 h; Potency, µM (highest dose often 28.7 µM), hits mostly inhibitors; 320,000 tested, 6.9% active; AID 504834
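Parasite growth measured via integrated firefly luciferase reporter in P. falciparum. Infected erythrocytes at 2% hematocrit, 0.05% parasitemia final were treated 96 hours at 37 C under 5% CO2, and luminescence was read.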
Pf growth 48h: P. falciparum growth inhibition at 48 hours (one generation); P. falciparum luciferase growth in erythrocytes, 48 h; Potency, µM (highest dose often 28.7 µM), usual class: inhibitors; 310,000 tested, 5.9% active
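Parasite viability was followed by luminescence of a genomically integrated firefly luciferase. Cultures held 0.1% parasitemia at 2% hematocrit (final), incubated under 5% CO2 at 37 C.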
SARS PLpro yeast: blocks SARS-CoV papain-like protease in a yeast assay; S. cerevisiae expressing SARS-CoV PLpro, growth rescue; Potency, µM (top dose mostly 32.9 µM), most hits filed as activators; 330,000 tested, 0.19% active; calls by dose curve; note: nearly all actives have a fitted effect of over 55% in size
Numbers stand for hits; - = inactive; ? = inconclusive; . = no result shown; ! = not confirmed by another sample; [ ] = remark or other dose. Hits are enriched below; roughly 12% of the tested compounds scored in any of these assays. Unless noted, calls come from the whole dose curve; as a rule, active = well fitted curve in the direction sought with a large enough effect; inconclusive = small, poorly fitted or top-dose-only effect, or another doubt; inactive = no such curve, though single readings can be large; an effect the other way counts as inactive or inconclusive.

SMILES	Sm TGR inh	Pf growth 96h	Pf growth 48h	SARS PLpro yeast
CCOc1ccc(NC(=O)c2sc3nc4c(cc3c2N)CN(Cc2ccccc2)CC4)cc1	-	.	.	.
CCOc1ccc(S(=O)(=O)N2CCC(C(=O)NCc3ccncc3)CC2)cc1	-	?	?	-
c1coc(C2Nc3cccc4cccc(c34)N2)c1	7.9µM	-	-	-
S=C(NNc1ccnc2cc(Cl)ccc12)Nc1ccc(Cl)cc1Cl	-	0.74µM	1.9µM	-
Brc1ccc(-c2ccc(C3Nc4cccc5cccc(c45)N3)o2)cc1	35µM	?	?	-
COCC(=O)N/N=C/c1c(C)[nH]n(-c2ccccc2)c1=O	-	-	?	-
COc1ccc(OC)c(/C=C(\C#N)c2nc(-c3ccc(F)cc3)cs2)c1	-	.	.	.
O=C(Nc1ccc(Br)cc1)Nc1ccccc1F	-	-	-	-
Cn1c(CCN2CCCCC2)nc2cc(NS(=O)(=O)c3ccc(Cl)cc3)ccc21	-	-[5.75 µM]	2.1µM	-
CC(C)CCN(CCC(C)C)CC(O)Cn1c2ccccc2c(=O)c2ccccc21 (stereo unspecified)	-	?	1.7µM	-
O=C(NCc1ccco1)c1cccc(Nc2nc3ccc(Br)cc3[nH]2)c1	-	13.1µM	11.7µM	-
COc1ccc(C(=O)Nc2ccc3ncccc3c2)cc1	-	-	-	-
COc1ccc(NC(=O)Nc2cccc3c2O[C@H](CN(C)C(=O)NC(C)C)[C@@H](C)CN([C@H](C)CO)C3=O)cc1	.	.	.	-
COc1ccc(CCNCc2c(C(=O)O)c(C)n(Cc3ccccc3C)c2C)c(OC)c1	-	.	.	.
Cc1ccc(NC(=O)CN(C)C(=O)Cn2ccsc2=N)cc1	-	-	-	-
COc1ccc(C2c3ccc(O)cc3Oc3ncn(Cc4ccccc4)c(=N)c32)cc1OC (stereo unspecified)	-	?	12µM	-
CC(C(=O)N1CCc2ccccc21)N1CCN(S(=O)(=O)c2cccc(C(F)(F)F)c2)CC1 (stereo unspecified)	-	13.1µM	11.7µM	-
C=CCN(c1ccccc1)S(=O)(=O)c1cccc(C(=O)Nc2ncccc2O)c1	-	?	-	-
CC(Oc1ccc(Br)cc1)C(=O)Nc1cc(Cl)ccc1N1CCN(C)CC1 (stereo unspecified)	-	12µM	12µM	-
COc1ccccc1Cn1cc(C(=O)c2ccc(C)cc2)c(=O)c2cc3c(cc21)OCCO3	-	.	.	.
CN1C(=O)/C(=C/c2cccc(Cl)c2)Sc2ccc(C(=O)NCc3cccnc3)cc21	-	?	9.3µM	-
Cc1nc2sc3c(c2c(=O)n1NC(=O)CCBr)CCCC3	40µM	-	-	-
COc1ccc(S(=O)(=O)NCC(c2ccco2)N2CCOCC2)cc1OC (stereo unspecified)	-	.	.	.
Cc1nc2ccccc2c(C)c1CC(=O)OC(C)C(=O)NC1(C#N)CCCCC1 (stereo unspecified)	-	?	?	-
O=C(N/N=C/c1cc(Br)c(Br)o1)c1ccc2c(c1)OCCO2	11.2µM	-	-	-
SMILES	Sm TGR inh	Pf growth 96h	Pf growth 48h	SARS PLpro yeast
Nc1c2c(nc3ccn(Cc4ccccc4)c(=O)c13)CCC2	-[11.4 µM]	2.94µM	.	-
Cc1cc(C)c(N=Cc2c(O)[nH]c(=O)[nH]c2=O)c(C)c1	-	3.3µM	-	-
Cc1ccoc1C(=O)NCCNC(=O)c1occc1C	-	-	-	-
Cc1cc(C)c2oc(C(=O)N(Cc3ccc(F)cc3)C3CCS(=O)(=O)C3)cc(=O)c2c1 (stereo unspecified)	-	-	?	-
C=C(C)CSc1nc2c(cc1C#N)CCC2	-	14.7µM	-	-
Cc1ccc(NC(=S)NCc2cccnc2)cc1	?	-	-	-
CCC(C(=O)NCc1ccc(C)cc1)c1ccccc1 (stereo unspecified)	-	15µM	-	-
CN(C)C(=O)Oc1cccc([N+](C)(C)C)c1	-	4.15µM!	?	-
O=C(CSc1nnnn1-c1cccc(F)c1)NC1CCCCC1	-	-	-	-
CCN(CC)S(=O)(=O)c1cc(NC(=O)C2CC(=O)N(Cc3ccccc3)C2)ccc1Cl (stereo unspecified)	-	?	10µM	-
COc1ccc(OC)c(NC(=O)c2nc(SCc3ccc(F)cc3)ncc2Cl)c1	-	.	.	.
Nc1cc(=O)[nH]c2nnc(SCC(=O)Nc3cccc4ccccc34)n12	-	7.4µM	-	-
NS(=O)(=O)c1ccc(CCNc2nc(CN3CCCCC3)nc3sc4c(c23)CCC4)cc1	-	6.6µM	12µM	-
Cc1cccc(OCCCN2CCOCC2)c1C	-	6.57µM	-	-
CCOc1ccc(NC(=O)CSc2oc(-c3cccs3)nc2S(=O)(=O)c2ccc(C)cc2)cc1	-	.	.	.
COc1ccc2[nH]c(C)c(C(=O)CN3CCOCC3)c2c1	44.7µM	.	-	-
NC(=O)NC(=O)CN1c2cccc3cccc(c23)S1(=O)=O	-	-	-	-
COc1ccc(-c2nc3cc(NC(=O)Cc4ccc(Cl)cc4)ccc3o2)cc1OC	-	.	.	.
CCC(=O)O[C@]1(C(=O)CCl)[C@@H](C)C[C@H]2[C@@H]3CCC4=CC(=O)C=C[C@]4(C)[C@@]3(F)[C@@H](O)C[C@@]21C	-	4.15µM	4.65µM	-
CC(C)CCNC(=O)CN1C(=O)c2cccnc2Sc2ccccc21	-	.	.	.
O=C(NCc1cccnc1)Nc1cccc(Cl)c1Cl	-	?	-	-
Cc1c(NC(=O)c2ccccc2)c(=O)n(-c2ccccc2)n1C	-	10µM	-	-
CCN(C(=O)C1CCN(S(=O)(=O)c2cc(Br)cc3c2N(C(C)=O)CC3)CC1)c1cccc(C)c1	-	.	.	.
CCCCOc1ccc(C(=O)N2CCN(CCc3ccccn3)CC2)cc1	-	.	.	.
CCCCCCCCCCCCCC[N+](C)(C)Cc1ccccc1	.	2.7µM	1.7µM	.
SMILES	Sm TGR inh	Pf growth 96h	Pf growth 48h	SARS PLpro yeast
O=C(CC1Oc2ccccc2NC1=O)NC1CC1 (stereo unspecified)	79µM	-	.	-
COc1ccc(-c2nonc2NC(=O)c2oc3ccccc3c2C)cc1OC	-	10µM	?	-
O=C(Cn1cc(C(=O)c2ccco2)c2ccccc21)NC1CCCCC1	-	-	-	-
Cc1ccc(C)c(OCC(=O)NNC(=O)CCN2CCN(c3ccccc3)CC2)c1	-	?	-	-
COc1ccc(C(=O)NC2CCCc3ccccc32)cc1Br (stereo unspecified)	-	?	?	-
O=C(c1ccccc1F)N1CCN(C(=O)C(c2ccccc2)c2ccccc2)CC1	-	0.29µM	-	-
COc1ccccc1NC(=O)C1=C(C)NC(SCC(=O)c2ccccc2)=C(C#N)C1c1ccco1 (stereo unspecified)	-	.	9.3µM	-
